# Data as given in PubChem BioAssay (NCATS).
# Inconclusive results are not listed. Where a call stands in place of a potency, no number is given. The source made the active and inactive calls. Calls follow the shape of the dose curve; as a rule, active = well fitted curve in the direction sought with a large enough effect; inconclusive = small, poorly fitted or top-dose-only effect, or another doubt; inactive = no such curve, though single readings can be large or run the other way.
# Target: Metallo-beta-lactamase type 2 (Klebsiella pneumoniae) (UniProt C7C422)
# Sequence (C7C422 whole entry, looked up): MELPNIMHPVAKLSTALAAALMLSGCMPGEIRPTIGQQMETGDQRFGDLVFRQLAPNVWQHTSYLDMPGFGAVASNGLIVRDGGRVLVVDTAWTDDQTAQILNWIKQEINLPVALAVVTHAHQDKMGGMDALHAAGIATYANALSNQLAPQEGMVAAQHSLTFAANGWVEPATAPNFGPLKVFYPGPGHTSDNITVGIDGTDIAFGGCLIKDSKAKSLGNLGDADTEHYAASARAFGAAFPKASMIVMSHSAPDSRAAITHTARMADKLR
# Assay: qHTS to identify inhibitors of the New Delhi Metallo-beta-lactamase (NDM): assay validation screen against the NCATS LOPAC Collection (AID 1794843);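 also: nitrocefin turnover by NDM-1 measured as 485 nm absorbance at plateau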
# Conditions: NDM-1 enzyme, nitrocefin hydrolysis, absorbance 485 nm; series mostly up to 38.4 µM
# Excerpt: Assay Submitter (PI): James Inglese Ph.D., Patricia Dranchak Ph.D., Mahesh Aitha Ph.D.
# Assay Development and Screening Technology Laboratory (ADST)
# National Center for Advancing Translational Sciences (NCATS), Rockville, MD
# National Institute of Health (NIH), Bethesda, Maryland
# The metallo-beta-lactamases (MBL) are a main antibiotic resistance mechanism evolved by bacteria. There is an urgent clinical need for MBL inhibitors to mitigate this growing threat. To support a machine-based learning study, qHTS has been used to experimentally test inhibitors identified by prediction tools.
# PROTOCOL TABLE (as described by Inglese et al., 2007)
# SEQUENCE No. (e.g., 1, 2, 3, etc.); […] (e.g., enzyme, Incubation, Reagent, etc.); VALUE; DESCRIPTION
# 1; NDM-1; 4 uL of 3 nM enzyme in 50 mM HEPES (pH 7.0), 1 uM Zn2SO4, 0.01% Tween20; Use BioRaptr to dispense into Aurora black, clear bottom low base 1536-well plates
# 2; Compounds; 23 nL; Use Pin Tool (Wako) to transfer DMSO control and library compounds in DMSO
# 4; Reagent; 2 uL of 50 uM nitrocefin
# 6; Detector; Absorbance at 485 nm (bandwidth = 5 nm, 25 flashes/well) on Tecan Infinity
# NOTES (numbers refer to sequence above)
# 1; Column 1 of each plate received assay buffer without enzyme and columns 2-48 received enzyme for a final assay concentration of 2 nM.
# 2; Control plate contained DMSO in columns 1, 2, 3, and 4.
# 3; Compound interaction with enzyme.
# 5; Substrate interaction with enzyme, plateau phase of kinetics.
# 6; Default reader settings were applied for absorbance read at 485 nm, bandwidth = 5 nm, 25 flashes/well.
# Inglese J, Shamu CE, Guy RK. 2007. Reporting data from high-throughput screening of small-molecule libraries. Nat Chem Biol. doi:10.1038/nchembio0807-438
# Yasgar A, Shinn P, Jadhav A, Auld D, Michael S, Zheng W, Austin CP, Inglese J, Simeonov A. 2008. Compound Management for Quantitative High-Throughput Screening. J Lab Autom 13:79 - 89. doi:10.1016/j.jala.2007.12.004
row,SMILES,Potency
1,COc1ccc2[nH]cc(CCN)c2c1,inactive
2,C[N+](C)(C)CCOC(=O)CBr,inactive
3,C=CCN1CCC23c4c5ccc(O)c4O[C@H]2C(=O)CC[C@@]3(O)C1C5 (stereo not given in full),inactive
4,CC(N)Cc1c[nH]c2ccc(OCc3cccs3)cc12 (stereo not given),inactive
5,C[C@@H]1O[C@@H](O[C@H]2C[C@@H](O)[C@]3(CO)[C@@H]4C(CC[C@]3(O)C2)[C@@]2(O)CC[C@H]([C@@H]3COC(=O)C3)[C@@]2(C)C[C@H]4O)[C@H](O)[C@H](O)[C@H]1O (stereo not given in full),inactive
6,O=C(NC1CN2CCC1CC2)c1cc2ccoc2cn1 (stereo not given),inactive
7,N#C/C(=C/c1ccc(O)c(O)c1)C(N)=S,inactive
8,N[C@@H](Cn1oc(=O)[nH]c1=O)C(=O)O,inactive
9,CC12NC(Cc3ccccc31)c1ccccc12 (stereo not given),inactive
10,CC(=O)OCC1=C(C(=O)O)N2C(=O)[C@@H](NC(=O)CCC[C@@H](N)C(=O)O)[C@H]2SC1,inactive
11,NCCc1ccc(S(=O)(=O)F)cc1,inactive
12,Nc1ccc(CCN2CCN(c3cccc(C(F)(F)F)c3)CC2)cc1,inactive
13,C[N+]1(C)CCOC(O)(c2ccc(-c3ccc(C4(O)C[N+](C)(C)CCO4)cc3)cc2)C1 (stereo not given),inactive
14,CC(C)(O)[C@@H]1C2OC(=O)[C@@H]1[C@]1(O)C[C@H]3O[C@]34C(=O)O[C@H]2[C@]14C (tested in a mixture with another compound),inactive
15,CC(N)c1cccc(Cl)c1Cl (stereo not given),inactive
16,CCCC[N+]1(C)C2CC(OC(=O)[C@H](CO)c3ccccc3)CC1C1OC12 (stereo not given in full),inactive
17,NC(=O)c1ccc(OCC(O)CN2CC=C(c3ccc(F)cc3)CC2)cc1 (stereo not given),inactive
18,NCCc1c[nH]c2ccc(C(N)=O)cc12,inactive
19,CCNC(=O)[C@H]1O[C@@H](n2cnc3c(N)ncnc32)[C@H](O)[C@@H]1O,inactive
20,COc1ccc2c(c1)C13CCCCC1C(C2)N(C)CC3 (stereo not given),inactive

row,SMILES,Potency
1,CC(N)Cc1c[nH]c2ccc(O)cc12 (stereo not given),inactive
2,CN1CCC[C@@H]1Cc1c[nH]c2ccc(Nc3ncccc3[N+](=O)[O-])cc12,inactive
3,NC(=O)COc1c(F)cc(SCCNS(=O)(=O)c2ccccc2)cc1F,inactive
4,O=c1ccc2[nH]cc(C3=CCNCC3)c2[nH]1,inactive
5,CCN1C[C@@]2(COC)C3[C@@H](OC)C4[C@@H]1C3([C@@H]1C[C@]3(O)[C@H](OC(=O)c5ccccc5)[C@@H]1[C@]4(OC(C)=O)[C@@H](O)[C@@H]3OC)[C@H](OC)C[C@H]2O,inactive
6,CCCN1CC[C@@H]2c3cc(O)ccc3CC[C@@H]21,inactive
7,CC(C)(C)OC(=O)NC1[C@H]2CNC[C@@H]12 (stereo not given in full),inactive
8,CC(C)(C)c1o[nH]c(=O)c1CC(N)C(=O)O (stereo not given),inactive
9,O=C1C=CC(=O)C=C1,inactive
10,Oc1ccc2c3c1O[C@H]1c4[nH]c5ccccc5c4C[C@@]4(O)C(C2)N(CC2CC2)CCC314 (stereo not given in full),inactive
11,CC(Cc1ccc(OCC(=O)O)cc1)NCC(O)c1cccc(Cl)c1 (stereo not given),inactive
12,CCCN(CCC)C1CCc2cccc(O)c2C1 (stereo not given),inactive
13,CCCN(CCC)[C@H]1CCc2c(F)ccc(O)c2C1,inactive
14,CCCN(CCC)C1Cc2cc(OC)c(OC)cc2C1,inactive
15,CN1CCc2cccc(Cl)c2CC1,inactive
16,CP(=O)(O)C1=CCNCC1,inactive
17,NC(CCCCCP(=O)(O)O)C(=O)O (stereo not given),inactive
18,C[N+](C)(C)CC#CCN1CCCC1=O,inactive
19,Cc1[nH]c2ccc(O)cc2c1CCN,inactive
20,c1ccc2cc(CC3=NCCN3)ccc2c1,inactive
